System: Vero E6 infected with SARS-CoV-2
Experiment: inhibition of SARS-CoV-2 cytopathic effect; higher = more antiviral protection, active = above 15
Conditions: 48 h

Measured: inhibition of SARS-CoV-2 cytopathic effect

C[C@@]1(c2cc(-c3cncnc3)c(F)cc2F)CCSC(N)=N1
inactive: 1 nM -0.91% | 8.33 nM -3.4% | 100 nM -0.51% | 833.33 nM -2% | 10000 nM -3.12%

Cc1ccc2nc(NCCN)c3ncc(C)n3c2c1
inactive: 1 nM -1.03% | 8.33 nM -0.71% | 100 nM -2.54% | 833.33 nM 0.69% | 10000 nM -11.4%

O=C(O)/C=C/c1ccc(O)c(O)c1 [caffeic-acid]
inactive: 1 nM 2.05% | 8.33 nM -0.05% | 100 nM 0.87% | 833.33 nM -0.22% | 10000 nM -4.36%

COc1cc2nc(N3CCN(C(=O)COc4c(OC)cccc4C(C)C)CC3)nc(N)c2cc1OC
inactive: 1 nM 0.49% | 8.33 nM 0.12% | 100 nM 3.19% | 833.33 nM 3.59% | 10000 nM 1.29%

N[C@@H](Cn1ccc(=O)n(Cc2ccccc2C(=O)O)c1=O)C(=O)O
inactive: 1 nM 1.86% | 8.33 nM 3.68% | 100 nM -0.19% | 833.33 nM 1.26% | 10000 nM -0.16%

Cc1ccc(NC2=CC(=O)c3sc(C)nc3C2=O)cc1 [ryuvidine]
inactive: 1 nM 1.42% | 8.33 nM 4.18% | 100 nM 4.56% | 833.33 nM 6.56% | 10000 nM -20.4%

CCc1nc(C)ccc1O [emoxipin]
inactive: 1 nM 1.2% | 8.33 nM 3.95% | 100 nM 1.53% | 833.33 nM 0.68% | 10000 nM 1.33%

CC(=O)Nc1nc2c(Oc3cc(-c4ccc(C(F)(F)F)cc4)ncn3)cccc2s1
inactive: 1 nM 1.07% | 8.33 nM 0.66% | 100 nM 2.03% | 833.33 nM 2.31% | 10000 nM 1.83%

C[C@H](Nc1ncnc2[nH]cnc12)c1nc2ccc(F)cc2c(=O)n1-c1ccccc1 [acalisib]
inactive: 1 nM 0.46% | 8.33 nM -0.64% | 100 nM 0.1% | 833.33 nM -0.64% | 10000 nM -5.35%

COC1(C2=NCCN2)COc2ccccc2O1 (stereo not given)
inactive: 1 nM 0.37% | 8.33 nM 1.98% | 100 nM -0.68% | 833.33 nM 1.5% | 10000 nM 1.58%

C[C@H](NC(=O)/C(C#N)=C/c1cccc(Br)n1)c1ccccc1
inactive: 1 nM -2.07% | 8.33 nM -1.75% | 100 nM -2.65% | 833.33 nM 5.36% | 10000 nM -4.77%

Cc1nc2ccc(-n3ncc(C(=O)c4cc5ccccc5[nH]4)c3N)cc2[nH]1
inactive: 1 nM -2.45% | 8.33 nM -1.11% | 100 nM 0.12% | 833.33 nM 2.07% | 10000 nM -0.86%

C[N+](C)(C)CC(=O)O [betaine]
inactive: 1 nM -1.71% | 8.33 nM -0.6% | 100 nM 0.16% | 833.33 nM 1.31% | 10000 nM -1.65%

Cc1c(N(C)C)c(=O)n(-c2ccccc2)n1C [amidopyrine]
inactive: 1 nM -14.8% | 8.33 nM -9.18% | 100 nM -12% | 833.33 nM -13.2% | 10000 nM -11.7%

O=C(O)C(=O)O.[NH-][C@@H]1CCCC[C@H]1[NH-].[Pt+2] [oxaliplatin]
inactive: 1 nM 1.5% | 8.33 nM 1.96% | 100 nM 10.3% | 833.33 nM -2.36% | 10000 nM 1%

COc1ccc(Cl)c(Nc2ncnc3cc(OCC4CCN(C)CC4)c(OC)cc23)c1
inactive: 1 nM -1.15% | 8.33 nM -0.25% | 100 nM -0.48% | 833.33 nM -6.41% | 10000 nM -13.8%

COc1cccc(-c2ccc([C@@H](Oc3cc(-c4ccc(C[C@H](N)C(=O)O)cc4)nc(N)n3)C(F)(F)F)cc2)c1
inactive: 1 nM -4.34% | 8.33 nM -0.04% | 100 nM 1.61% | 833.33 nM 0.52% | 10000 nM -1.29%

CCC[C@@H]1CC2=CC(=O)CC[C@]2(C)[C@H]2CC[C@@]3(C)[C@@H](CC[C@@]3(O)CCC(=O)O)[C@H]12
active: 8.33 nM 15.1%
inactive: 1 nM 1.5% | 100 nM 3.45% | 833.33 nM -4.91% | 10000 nM 1.68%

C#CCN(C)[C@H](C)Cc1ccccc1 [selegiline]
inactive: 1 nM 0.68% | 8.33 nM -1.21% | 100 nM 1.02% | 833.33 nM 0.09% | 10000 nM -0.75%

CCOC(=O)[C@H](Cc1ccc([N+](=O)[O-])cc1)NC(=O)c1ccccc1
inactive: 1 nM 0.55% | 8.33 nM 1.63% | 100 nM 2.6% | 833.33 nM -1.21% | 10000 nM 0.3%

Cc1ncc([N+](=O)[O-])n1CC(C)O (stereo not given) [secnidazole]
inactive: 1 nM -4.41% | 8.33 nM -8.4% | 100 nM -5.52% | 833.33 nM -10.4% | 10000 nM -9.47%

C[C@H](N)Cc1cccc(O)c1 [gepefrine]
inactive: 1 nM 1.14% | 8.33 nM 1.71% | 100 nM 1.51% | 833.33 nM 1.38% | 10000 nM 0.56%

CC(=O)OCC(=O)[C@H]1CC[C@H]2[C@@H]3CC[C@H]4C[C@H](O)CC[C@]4(C)[C@H]3C(=O)C[C@]12C [alfadolone-acetate]
inactive: 1 nM 3.28% | 8.33 nM 3.18% | 100 nM 2.11% | 833.33 nM 1.64% | 10000 nM -4.57%

CC(C)(C)NCC(O)COc1ccc(NC(=O)NC2CCCCC2)cc1 (stereo not given) [talinolol]
inactive: 1 nM 0.2% | 8.33 nM -2.2% | 100 nM -0.81% | 833.33 nM 0.83% | 10000 nM 0.7%

CC(NCCc1ccc(O)cc1)C(O)c1ccc(O)cc1 (stereo not given) [ritodrine]
inactive: 1 nM 0.34% | 8.33 nM -0.09% | 100 nM 1.29% | 833.33 nM -2.19% | 10000 nM -1.02%

CN(C)/N=N/c1[nH]cnc1C(N)=O [dacarbazine]
inactive: 1 nM 2.03% | 8.33 nM 1.02% | 100 nM 2.4% | 833.33 nM 2.07% | 10000 nM -3.02%

CCCCC(F)(F)[C@@]1(O)CC[C@H]2[C@@H](CC(=O)[C@@H]2CCCCCCC(=O)O)O1 [lubiprostone]
inactive: 1 nM -0.41% | 8.33 nM -0.13% | 100 nM -0.73% | 833.33 nM -1.89% | 10000 nM -0.01%

CC(C)(c1ccc(O)cc1)c1ccc(O)cc1 [bisphenol-A]
inactive: 1 nM 3.73% | 8.33 nM 8.2% | 100 nM 2.75% | 833.33 nM 1.31% | 10000 nM 4%

CCOC(=O)[C@H](CCc1ccccc1)N[C@H]1CS[C@H](c2cccs2)CN(CC(=O)O)C1=O [temocapril]
inactive: 1 nM -2.77% | 8.33 nM -0.7% | 100 nM 1.38% | 833.33 nM -0.25% | 10000 nM -3.19%

COc1ccccc1OCCNCC(O)COc1cccc2[nH]c3ccccc3c12 (stereo not given) [carvedilol]
inactive: 1 nM 2.73% | 8.33 nM 3.88% | 100 nM 0.32% | 833.33 nM -1.02% | 10000 nM -1.85%

S=C(NCc1ccc2c(c1)OCO2)N1CCN(c2ncnc3c2oc2ccccc23)CC1 [amuvatinib]
inactive: 1 nM 3.11% | 8.33 nM -0.46% | 100 nM 1.46% | 833.33 nM 2.33% | 10000 nM -1.9%

Cn1c(=O)c2c(ncn2CC(O)CO)n(C)c1=O (stereo not given) [dyphylline]
inactive: 1 nM 1.96% | 8.33 nM -3.64% | 100 nM 0.25% | 833.33 nM 1.93% | 10000 nM -0.77%
